According to PubChem BioAssay (EPA / NIEHS):
Results filed as inconclusive are left out. Calls of active or inactive are those of the source. How the source made its calls, unless noted: active means hit-call score of the fitted dose curve at least 0.9, where 1 is the maximum; inactive means score below 0.9.

Columns and labels:
[1] = read-out: NAD(P)H dehydrogenase [quinone] 1 (NQO1), NQO1 (gene 1728); assay: LTEA_HepaRG_NQO1: Life Technologies and Expression Analysis (LTEA) Assay for NAD(P)H dehydrogenase [quinone] 1 (NQO1) using HepaRG (AID 2283526); conditions: mRNA level, 48 h; actives raise or lower the signal
Summary of the method: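 Human HepaRG hepatic cells received chemicals for 48 h in serum-free induction medium with 0.5% DMSO, up to 100 uM. Expression was assessed by TaqMan qRT-PCR against housekeeping controls and fitted bidirectionally against DMSO.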

[2] = read-out: Nuclear factor erythroid 2-related factor 2 (Homo sapiens) (UniProt Q16236); assay: LTEA_HepaRG_NFE2L2: Life Technologies and Expression Analysis (LTEA) Assay for Nuclear factor erythroid 2-related factor 2 (NFE2L2) Transcription Factor using HepaRG (AID 2283527); conditions: mRNA level, 48 h; actives raise or lower the signal
Summary of the method: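 Differentiated human HepaRG cells, serum-free induction medium, exposed 48 h in duplicate to eight half-log concentrations up to 100 uM in 0.5% DMSO. NFE2L2 mRNA by Fluidigm TaqMan qRT-PCR, normalised to ACTB, GAPDH, POLR2A; bidirectional change versus DMSO.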

[3] = read-out: succinate dehydrogenase complex iron sulfur subunit B (SDHB), SDHB (gene 6390); assay: LTEA_HepaRG_SDHB: Life Technologies and Expression Analysis (LTEA) Assay for succinate dehydrogenase complex iron sulfur subunit B (SDHB) using HepaRG (AID 2283528); conditions: mRNA level, 48 h; actives raise or lower the signal
Summary of the method: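 SDHB transcript level read by TaqMan qRT-PCR, housekeeping-normalised (ACTB, GAPDH, POLR2A), after 48 h chemical treatment of plated HepaRG cells; eight concentrations top 100 uM, half-log steps, 0.5% DMSO, duplicates; fitted both directions against DMSO.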

[4] = read-out: Signal transducer and activator of transcription 3 (Homo sapiens) (UniProt P40763); assay: LTEA_HepaRG_STAT3: Life Technologies and Expression Analysis (LTEA) Assay for Signal transducer and activator of transcription (STAT3) using HepaRG (AID 2283529); conditions: mRNA level, 48 h; actives raise or lower the signal
Summary of the method: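 Differentiated HepaRG cells, serum-free induction medium, dosed 48 h in duplicate, 8 half-log concentrations from 100 uM in 0.5% DMSO. STAT3 mRNA by qRT-PCR, normalised to ACTB, GAPDH, POLR2A; bidirectional fit versus DMSO.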

[5] = read-out: solute carrier (SLCO1B1), SLCO1B1 (gene 10599); assay: LTEA_HepaRG_SLCO1B1: Life Technologies and Expression Analysis (LTEA) Assay for solute carrier (SLCO1B1) using HepaRG (AID 2283530); conditions: mRNA level, 48 h; actives raise or lower the signal
Summary of the method: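 Human HepaRG cultures treated for 48 h with an eight-concentration half-log series topping at 100 uM; SLCO1B1 measured by qRT-PCR and fitted bidirectionally relative to DMSO.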

[6] = read-out: sulfotransferase 2A1 (SULT2A1), SULT2A1 (gene 6822); assay: LTEA_HepaRG_SULT2A1: Life Technologies and Expression Analysis (LTEA) Assay for sulfotransferase 2A1 (SULT2A1) using HepaRG (AID 2283531); conditions: mRNA level, 48 h; actives raise or lower the signal
Summary of the method: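 Gene-expression endpoint in a human liver cell line: SULT2A1 mRNA change after 48 h chemical treatment, curves fitted in both directions relative to 0.5% DMSO vehicle. Concentrations spanned eight half-log steps from 100 uM.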

[7] = read-out: Transforming Growth Factor (TGFA), TGFA (gene 7039); assay: LTEA_HepaRG_TGFA: Life Technologies and Expression Analysis (LTEA) Assay for Transforming Growth Factor (TGFA) using HepaRG (AID 2283532); conditions: mRNA level, 48 h; actives raise or lower the signal
Summary of the method: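 Differentiated HepaRG cells exposed 48 hours in serum-free induction medium, 0.5% DMSO vehicle, 8-point half-log series from 100 uM, in duplicate. TGFA mRNA by TaqMan qRT-PCR, normalised to ACTB, GAPDH, POLR2A; bidirectional fit versus DMSO.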

[8] = read-out: Transforming Growth Factor (TGFB1), TGFB1 (gene 7040); assay: LTEA_HepaRG_TGFB1: Life Technologies and Expression Analysis (LTEA) Assay for Transforming Growth Factor (TGFB1) Transporter using HepaRG (AID 2283533); conditions: mRNA level, 48 h; actives raise or lower the signal
Summary of the method: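 Eight-point concentration-response (max 100 uM, half-log) in HepaRG under serum-free induction conditions, 48 h. TGFB1 mRNA by qRT-PCR, housekeeping-normalized.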

TIMP1, TIMP1 (gene 7076) = assay: LTEA_HepaRG_TIMP1: Life Technologies and Expression Analysis (LTEA) Assay for TIMP1 using HepaRG (AID 2283534); conditions: mRNA level, 48 h; actives raise or lower the signal;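 further: TaqMan qRT-PCR signal normalized to ACTB GAPDH and POLR2A housekeeping genes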
Summary of the method: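 TIMP1 induction or repression in HepaRG cells after 48 h chemical exposure (eight concentrations, highest 100 uM), assessed by normalized qRT-PCR with bidirectional fitting to DMSO controls.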

[9] = read-out: Tumor necrosis factor receptor 1 (TNFRSF1A), TNFRSF1A (gene 7132); assay: LTEA_HepaRG_TNFRSF1A: Life Technologies and Expression Analysis (LTEA) Assay for Tumor necrosis factor receptor 1 (TNFRSF1A) using HepaRG (AID 2283535); conditions: mRNA level, 48 h; actives raise or lower the signal
Summary of the method: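 Assay uses 48 h chemical treatment of differentiated HepaRG monolayers, tested in duplicate at eight concentrations from 100 uM downward in 0.5% DMSO. mRNA is normalized to ACTB, GAPDH and POLR2A, with induction or suppression fitted relative to vehicle.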

[10] = read-out: Thyroid Hormone Responsive (THRSP), THRSP (gene 7069); assay: LTEA_HepaRG_THRSP: Life Technologies and Expression Analysis (LTEA) Assay for Thyroid Hormone Responsive (THRSP) using HepaRG (AID 2283536); conditions: mRNA level, 48 h; actives raise or lower the signal
Summary of the method: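 Differentiated HepaRG cells treated 48 h in serum-free induction medium with 8 half-log concentrations up to 100 uM (0.5% DMSO), duplicates. THRSP mRNA by TaqMan qRT-PCR normalised to ACTB, GAPDH, POLR2A; bidirectional fit versus DMSO.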

[11] = read-out: Cellular tumor antigen p53 (Homo sapiens) (UniProt P04637); assay: LTEA_HepaRG_TP53: Life Technologies and Expression Analysis (LTEA) Assay for Tumor Protein P53 (TP53) using HepaRG (AID 2283537); conditions: mRNA level, 48 h; actives raise or lower the signal
Summary of the method: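 TP53 transcript measured by qRT-PCR, normalized to three housekeeping genes, after 48 h treatment of human HepaRG cultures with chemicals from 100 uM downward in half-log steps (0.5% DMSO vehicle, serum-free induction medium). Up- or down-regulation fitted against DMSO.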

[12] = read-out: UDP glucuronosyltransferase (UGT1A1), UGT1A1 (gene 54658); assay: LTEA_HepaRG_UGT1A1: Life Technologies and Expression Analysis (LTEA) Assay for UDP glucuronosyltransferase (UGT1A1) using HepaRG (AID 2283538); conditions: mRNA level, 48 h; actives raise or lower the signal
Summary of the method: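 Human liver HepaRG cultures receive test chemical for 48 h, up to 100 uM in 0.5% DMSO, with phenobarbital induction controls. UGT1A1 mRNA is measured by qRT-PCR and normalized to ACTB, GAPDH and POLR2A.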

[13] = read-out: UDP glucuronosyltransferase (UGT1A6), UGT1A6 (gene 54578); assay: LTEA_HepaRG_UGT1A6: Life Technologies and Expression Analysis (LTEA) Assay for UDP glucuronosyltransferase (UGT1A6) using HepaRG (AID 2283539); conditions: mRNA level, 48 h; actives raise or lower the signal
Summary of the method: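 Measures mRNA change in HepaRG hepatic cells exposed 48 h to chemicals (eight-point, maximum 100 uM, 0.5% DMSO vehicle) in serum-free induction medium. Expression normalized to endogenous controls; DMSO served as negative control and baseline.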

[14] = read-out: X-box binding protein 1 (XBP1), XBP1 (gene 7494); assay: LTEA_HepaRG_XBP1: Life Technologies and Expression Analysis (LTEA) Assay for X-box binding protein 1 (XBP1) using HepaRG (AID 2283540); conditions: mRNA level, 48 h; actives raise or lower the signal
Summary of the method: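 Eight concentrations (half-log, highest 100 uM, 0.5% DMSO) tested in duplicate on HepaRG cells over 48 h in serum-free induction medium; qRT-PCR of XBP1 normalised to ACTB, GAPDH, POLR2A.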

[15] = LTEA_HepaRG_LDH_cytotoxicity: Cytotoxicity Assessment in the Life Technologies and Expression Analysis (LTEA) Assay (AID 2283563; active means hit-call score of the fitted dose curve at least 0.9, where 1 is the maximum)
Summary of the method: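 Spent-medium LDH after 48 h chemical exposure of HepaRG cells in serum-free induction medium; eight concentrations, half-log dilutions from 100 uM, duplicate wells, fitted upward relative to 0.5% DMSO.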

[16] = Tanguay_ZF_120hpf_MORT_legacy: (Legacy) Oregon State University Tanguay Lab 120 Hour Post-fertilization zebrafish Assay for Mortality (AID 2283633; active means hit-call score of the fitted dose curve at least 0.9, where 1 is the maximum)
Summary of the method: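 Single dechorionated Tropical 5D embryos were held with test chemical (0.64% DMSO final) from 6 to 120 hpf at 28C under foil. Deaths at 24 or 120 hpf were recorded as binary calls, analysed for increase over DMSO controls.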

[17] = Tanguay_ZF_120hpf_YSE_legacy: (Legacy) Oregon State University Tanguay Lab 120 Hour Post-fertilization zebrafish Assay for Yolk Sac Edema (AID 2283634; active means hit-call score of the fitted dose curve at least 0.9, where 1 is the maximum)
Summary of the method: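 Single dechorionated embryos were held in sealed plates at 28C with test chemical (0.64% DMSO final) from 6 hpf until 120 hpf. Edema of the yolk sac was then recorded as a binary endpoint; non-mortality endpoints were skipped for dead embryos.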

[18] = Tanguay_ZF_120hpf_EYE_legacy: (Legacy) Oregon State University Tanguay Lab 120 Hour Post-fertilization zebrafish Assay for Eye Malformation (AID 2283636; active means hit-call score of the fitted dose curve at least 0.9, where 1 is the maximum;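 further: binary presence or absence of eye malformation scored by brightfield in 120 hpf larvae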)
Summary of the method: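 Dechorionated Tropical 5D zebrafish embryos, one per well from 6 hpf, static exposure to 120 hpf at 28C, 0.64% DMSO. Eye malformation scored present/absent by brightfield; dead embryos not scored.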

[19] = Tanguay_ZF_120hpf_SNOU_legacy: (Legacy) Oregon State University Tanguay Lab 120 Hour Post-fertilization zebrafish Assay for Snout Malformation (AID 2283637; active means hit-call score of the fitted dose curve at least 0.9, where 1 is the maximum)
Summary of the method: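 Dechorionated tropical 5D wild-type zebrafish embryos exposed statically from 6 to 120 hpf at 28C, one per well, in 0.64% DMSO. Snout malformation scored as present/absent by brightfield at 120 hpf; dead embryos not scored.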

Measured: outcome

Chain of Cellular tumor antigen p53 (Homo sapiens) (P04637 whole entry, looked up): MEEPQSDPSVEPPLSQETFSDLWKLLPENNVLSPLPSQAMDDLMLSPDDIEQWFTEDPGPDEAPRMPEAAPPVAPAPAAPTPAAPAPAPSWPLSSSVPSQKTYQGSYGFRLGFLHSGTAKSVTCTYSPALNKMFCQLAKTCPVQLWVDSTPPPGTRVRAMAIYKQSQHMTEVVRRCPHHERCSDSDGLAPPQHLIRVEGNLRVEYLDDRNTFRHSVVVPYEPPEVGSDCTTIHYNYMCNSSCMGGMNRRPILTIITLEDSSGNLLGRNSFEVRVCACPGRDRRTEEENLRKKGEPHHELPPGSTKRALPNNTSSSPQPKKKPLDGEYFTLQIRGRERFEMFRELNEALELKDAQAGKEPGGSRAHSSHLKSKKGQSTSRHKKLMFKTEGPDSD
Chain of Nuclear factor erythroid 2-related factor 2 (Homo sapiens) (Q16236 whole entry, looked up): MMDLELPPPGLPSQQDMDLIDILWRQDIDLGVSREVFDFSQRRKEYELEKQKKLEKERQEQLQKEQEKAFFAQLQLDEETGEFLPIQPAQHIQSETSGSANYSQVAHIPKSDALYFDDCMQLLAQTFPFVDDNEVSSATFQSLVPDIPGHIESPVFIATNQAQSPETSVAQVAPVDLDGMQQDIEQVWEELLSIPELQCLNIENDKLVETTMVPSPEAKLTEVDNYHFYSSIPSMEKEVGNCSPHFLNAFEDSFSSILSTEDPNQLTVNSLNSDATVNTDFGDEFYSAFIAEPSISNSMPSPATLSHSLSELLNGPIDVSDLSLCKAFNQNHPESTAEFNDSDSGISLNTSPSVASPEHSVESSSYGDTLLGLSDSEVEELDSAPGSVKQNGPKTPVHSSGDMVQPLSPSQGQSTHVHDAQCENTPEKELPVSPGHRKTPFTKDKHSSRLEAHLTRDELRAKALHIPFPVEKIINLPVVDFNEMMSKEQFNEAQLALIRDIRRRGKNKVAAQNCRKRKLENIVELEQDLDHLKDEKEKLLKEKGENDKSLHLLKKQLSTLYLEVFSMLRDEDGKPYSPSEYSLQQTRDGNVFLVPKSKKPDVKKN
Chain of Signal transducer and activator of transcription 3 (Homo sapiens) (P40763 whole entry, looked up): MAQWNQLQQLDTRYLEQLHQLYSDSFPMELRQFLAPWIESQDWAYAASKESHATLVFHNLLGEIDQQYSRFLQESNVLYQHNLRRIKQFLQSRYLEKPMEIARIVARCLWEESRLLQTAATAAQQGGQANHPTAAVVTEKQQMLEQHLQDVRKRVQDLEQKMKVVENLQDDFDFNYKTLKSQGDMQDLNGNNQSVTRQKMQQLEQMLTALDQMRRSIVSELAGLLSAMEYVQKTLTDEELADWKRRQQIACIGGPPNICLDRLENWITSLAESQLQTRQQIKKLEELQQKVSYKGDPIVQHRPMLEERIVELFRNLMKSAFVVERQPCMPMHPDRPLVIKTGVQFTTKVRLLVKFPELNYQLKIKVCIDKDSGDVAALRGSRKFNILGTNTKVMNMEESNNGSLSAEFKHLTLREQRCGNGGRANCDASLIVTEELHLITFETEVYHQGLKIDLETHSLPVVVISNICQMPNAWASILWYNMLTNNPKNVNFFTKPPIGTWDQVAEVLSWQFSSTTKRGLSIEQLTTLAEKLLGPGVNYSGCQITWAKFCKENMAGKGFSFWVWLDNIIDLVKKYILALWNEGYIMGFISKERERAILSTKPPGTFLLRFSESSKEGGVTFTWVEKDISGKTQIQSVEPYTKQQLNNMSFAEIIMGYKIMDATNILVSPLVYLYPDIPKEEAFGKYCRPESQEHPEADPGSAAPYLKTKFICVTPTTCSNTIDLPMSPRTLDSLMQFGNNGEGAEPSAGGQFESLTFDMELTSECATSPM

CCC(C)=NO
inactive: all assays above
